H9c2 protect – modulators protecting cardiomyocytes from myocardial damage | H9c2 cardiomyocytes, H2O2 injury protection, ATPLite, 2 h | protection from H2O2 cell death, % at 20 µM | 360,000 tested, 0.63% active;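 active = compounds giving at least 50% protection of heart cells from peroxide-induced death in the single-dose screen, raw or plate-pattern-corrected value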;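 note: 0% = DMSO wells with peroxide and 100% = DMSO wells without peroxide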
ALR inh – blocks human ALR sulfhydryl oxidase activity | AID 485317 | purified ALR, DTT oxidation, H2O2 HRP-luminol luminescence | inhibition, % (concentration not given with the values) | 290,000 tested, 3.8% active;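 active = mean replicate inhibition above about 79%, with every replicate also reaching it, limit read from the data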
Target sequence (P55789 whole entry, looked up): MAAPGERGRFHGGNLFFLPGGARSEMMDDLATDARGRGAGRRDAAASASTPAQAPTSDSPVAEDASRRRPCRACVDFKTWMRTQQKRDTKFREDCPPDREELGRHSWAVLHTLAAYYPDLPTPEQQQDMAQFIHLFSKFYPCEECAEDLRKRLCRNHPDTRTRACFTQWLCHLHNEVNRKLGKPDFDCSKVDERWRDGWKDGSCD
PfG6PD inh – PfG6PD (Plasmodium falciparum) enzyme inhibition. PfGluPho enzyme, NADPH resazurin-diaphorase fluorescence. AID 504690. 350,000 tested, 0.78% active. inhibition, % at 20 µM;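 active = inhibition reaching at least a set limit at 20 µM in the primary screen, cut at about 59% in these data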;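 note: 0% = DMSO wells with substrate and 100% = DMSO wells lacking glucose-6-phosphate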
PHOSPHO1 block – inhibitors of human PHOSPHO1 phosphatase; recombinant PHOSPHO1, absorbance phosphatase assay; inhibition, % at 13.3 µM; 290,000 tested, 1.1% active; in the data active = inhibition above about 60%
Target sequence (Q8TCT1 whole entry, looked up): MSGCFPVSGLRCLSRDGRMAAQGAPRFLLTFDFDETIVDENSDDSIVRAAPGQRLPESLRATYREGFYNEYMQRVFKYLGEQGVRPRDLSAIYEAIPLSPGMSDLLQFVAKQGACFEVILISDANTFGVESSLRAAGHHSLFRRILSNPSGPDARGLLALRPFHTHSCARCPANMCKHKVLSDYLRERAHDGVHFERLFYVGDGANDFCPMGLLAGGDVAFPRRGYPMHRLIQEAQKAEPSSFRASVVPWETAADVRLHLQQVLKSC
M18AAP inhibitor – PfM18AAP enzyme inhibition. recombinant PfM18AAP, H-Glu-NHMec fluorogenic cleavage. inhibition, % at 7.35 µM. 290,000 tested, 1.2% active;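 active = inhibition above the campaign mean inhibition over all tested compounds plus 3 SD, cut at about 28% in these data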;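 note: 0% = plate median of test compound wells and 100% = 2 mM ZnCl2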
* = called active by the depositor; ? = inconclusive; nt = no result given. The list is not random: actives were taken first. Their share in the collection is about 5.6%.

SMILES	H9c2 protect	ALR inh	PfG6PD inh	PHOSPHO1 block	M18AAP inhibitor
CS(=O)(=O)N1CCc2cc(-c3csc(NCC4CCCO4)n3)ccc21 (stereo unspecified)	0.5	3.3	4.0	nt	-9.4
CC(=O)Nc1ccc(S(=O)(=O)Nc2nc3ccccc3nc2Nc2ccc3ccccc3c2)cc1	-1.2	?	-27.8	9.6	-1.3
Cc1cc(-c2nnc(SCC(=O)Nc3nc(-c4ccc(Cl)cc4)cs3)o2)no1	-0.7	99.0*	-11.5	10.0	9.4
CCOC(=O)Cc1c(C)nc2cc(C)nn2c1C	8.5	-30.7	-13.5	3.9	4.0
Oc1ccc(N=Nc2ccccc2-c2nn[nH]n2)c(O)c1	-0.5	nt	-32.4	31.3	33.9*
O=C(Nc1ccc(O)cc1)C1CCCO1 (stereo unspecified)	0.1	99.3*	6.5	9.1	-6.4
COc1ccc(OC)c(NC(=O)C2CC(=O)N(Cc3ccco3)C2)c1 (stereo unspecified)	2.7	nt	7.4	nt	nt
O=C(OCc1c(-c2ccccc2)ncc2ccccc12)c1cccc(Br)c1	-10.3	-9.8	8.0	nt	nt
CC(Sc1ccc(Cl)cc1)C(=O)N(C)CC(=O)Nc1ccc(N2CCOCC2)cc1 (stereo unspecified)	0.1	92.2*	-1.8	nt	nt
c1coc(CSSCc2ccco2)c1	0.2	98.3*	35.0	nt	nt
Cc1ccc(NCc2ccc(O)c3ncccc23)cc1	81.8*	-21.4	17.8	40.7	2.9
CCn1cnc2cc(NCc3ccc(N(C)C)cc3)ccc21	-0.2	98.4*	10.4	-17.2	13.1
COc1ccc(OC)c(C(=O)CN2C(=O)C(=O)N(C3CCCC3)C2=O)c1	0.2	-5.5	2.7	nt	nt
CCc1nc2c(OCc3ccc(F)cc3)cccn2c1N(C)C(=O)CC(C)C	-2.9	nt	nt	nt	nt
O=C(CNC(=O)C1COc2ccccc2O1)N/N=C\c1cccc(O)c1 (stereo unspecified)	-2.2	28.4	-21.6	-11.9	2.4
CC1CCC(C(C)C)C(NC(=O)c2ccncc2)C1 (stereo unspecified)	-1.0	nt	nt	nt	nt
O=C(NNC(=S)NC(=O)c1ccc(Br)cc1)c1ccc([N+](=O)[O-])cc1	18.4	99.6*	-18.9	-33.9	-14.8
COc1ccc(N2CCN(C(=O)CNC(=O)c3cccs3)CC2)cc1	-2.9	95.1*	0.7	nt	2.0
Cc1ccc(CNC(=O)CSc2nc(=O)n3ccc(C)cc3n2)cc1	1.5	nt	-13.9	nt	nt
CCc1cc(C(=O)NNC(=O)CCN2CCN(c3ccccc3)CC2)sc1C	2.2	1.5	6.8	2.9	-0.2
COC(=O)C(C)Sc1ncnc2c1nnn2-c1ccc(F)cc1 (stereo unspecified)	-14.7	97.6*	-12.7	15.5	-3.9
COc1cc(NC(=O)c2cc(S(=O)(=O)N3CCc4ccccc43)cn2C)cc(OC)c1OC	2.8	-3.9	-7.7	64.9*	2.8
O=c1c2ccccc2nc(/C=C/c2cc(Br)ccc2O)n1CCCO	50.0*	54.7	-0.2	28.6	7.4
COc1ccc(/C=N/NC(=O)c2ccc3c(c2)OCO3)cc1	-9.5	-2.7	13.4	41.9	-2.0
CC(C)(C)c1ccc(Oc2ccc(NC(=O)CCCC(=O)O)cn2)cc1	-2.9	90.6*	-30.0	45.0	5.0
SMILES	H9c2 protect	ALR inh	PfG6PD inh	PHOSPHO1 block	M18AAP inhibitor
O=C(c1ccc2snnc2c1)N1CCCCC1	1.2	-0.8	0.9	1.5	7.0
C[C@H]1CN([C@@H](C)CO)C(=O)CCCn2nncc2CO[C@H]1CN(C)S(=O)(=O)c1ccc(C#N)cc1	-3.7	nt	-1.4	nt	nt
O=C(NCCCn1ccnc1)c1cc(-c2cccc(O)c2)on1	0.5	3.3	-14.7	27.3	-9.4
CN(C)c1ccc(C(=S)N2CCN(c3ccccc3)CC2)cc1	1.8	99.2*	7.0	2.8	3.3
C=CCn1c(SCC(=O)c2ccc(Cl)cc2)nnc1-c1ccc2c(c1)OCO2	-7.0	92.3*	14.5	-5.8	1.3
CC(=O)Nc1ccc(NC(=O)C(C)NC(C)c2cccc3ccccc23)cc1 (stereo unspecified)	2.8	-1.1	-20.9	23.7	2.4
O=C(/C=C/c1ccco1)NC(=S)Nc1cccc(C(=O)O)c1	0.4	96.4*	8.5	35.6	19.1
COc1ccc(/C=N/NC(=O)CNC(=O)/C=C/c2ccccc2OC)cc1	2.9	-2.7	0.6	31.1	1.1
CCCCCn1nc(C(=O)OCc2nc(N)nc(Nc3ccccc3)n2)c2ccccc2c1=O	11.9	-0.6	7.1	nt	nt
O=C(c1ccc(Br)cc1)c1cc2ccc(O)cc2oc1=O	-0.6	96.8*	-17.6	23.3	13.4
CC(=O)NCCNc1nc(NCC2CC2)nc2cc(-c3ccccc3)sc12	-0.4	nt	nt	nt	nt
Cc1nc2ccccc2c(=O)n1/N=C/c1ccc(N(C)C)cc1	3.6	-0.4	-1.8	-16.9	10.7
Cc1ccc(C(c2sc3ncnn3c2O)N2CC(C)CC(C)C2)cc1 (stereo unspecified)	-1.7	-4.9	-3.6	-11.7	29.6*
Nc1ccc(-c2nc3ccccc3[nH]2)cc1	-3.9	98.1*	7.0	15.2	2.4
O=C(Nc1ccc(N2CCCCCC2)cc1)c1ccccc1Cl	1.5	66.4	2.5	37.8	19.8
Cc1ccc(/C=N/n2c(-c3cccnc3)n[nH]c2=S)s1	1.5	76.0*	19.1	9.8	18.9
COc1c(C)cccc1C(=O)Nc1ccc(CN2CCCCC2)cc1	2.0	94.4*	3.8	2.5	1.2
COc1ccc(C(=O)Nc2ccc(C(=O)N3CCCCC3C)cc2)c(OC)c1OC (stereo unspecified)	3.6	0.2	-9.3	75.4*	1.6
Cc1ccc(CNC(=O)CCNC(=O)c2ccc([N+](=O)[O-])cc2)cc1	1.0	-16.1	-3.7	nt	nt
CN(C)c1ccc(C(C(=O)NCc2ccccc2)N(Cc2cccnc2)C(=O)c2snc(C(N)=O)c2N)cc1 (stereo unspecified)	61.3*	nt	-10.2	26.6	3.3
CCOC(=O)c1ccc(NC(=O)CN2CCN(c3ccccc3)CC2)cc1	7.5	1.9	-31.0	-10.1	-2.1
NC(=O)c1ccc(NC(=O)COC(=O)CC23CC4CC(CC(Br)(C4)C2)C3)cc1	-1.7	nt	11.2	nt	nt
CC(C)c1c(O)nc(SCC(=O)N2CCOCC2)[nH]c1=O	2.5	95.7*	1.3	-7.4	7.3
O=C1C[C@@H](c2ccc(O)cc2)Oc2cc(O)cc(O)c21	3.3	99.6*	-1.1	3.7	3.5
COc1cccc(/C=N/n2c(=S)n(C)c3ccccc32)c1OC	-5.6	-4.6	8.3	73.3*	-0.5
SMILES	H9c2 protect	ALR inh	PfG6PD inh	PHOSPHO1 block	M18AAP inhibitor
O=C(Nc1ccc(N2CCN(c3ncccc3C(F)(F)F)CC2)nc1)c1cccs1	3.5	-2.2	-0.9	51.9	2.0
COc1ccc(CC(=O)c2ccc(OC3OC(CO)C(O)C(O)C3O)cc2O)cc1 (stereo unspecified)	6.5	19.4	-0.9	15.9	-10.9
COc1ccccc1C(=O)Nc1ccc2c(c1)nc1n2CCN(Cc2ccccc2)C1	6.6	nt	3.2	-25.5	2.8
C/C(=N\Nc1cccc2cccnc12)c1ccccn1	-26.7	89.8*	7.5	12.2	4.9
COc1cccc(Oc2cn[nH]c2-c2ccc(O)cc2O)c1	-7.7	80.4*	51.2	-3.2	9.8
CCOC(=O)Oc1ccc2c(=O)c(Oc3cc(C)cc(C)c3)coc2c1	5.7	-7.7	-1.3	22.9	-1.3
O=CN1CCN(c2c([N+](=O)[O-])c(=O)oc3ccccc23)CC1	1.6	0.7	2.6	11.4	-7.3
COc1ccc(OCC(=O)Nc2ccc3c(c2)nc2n3CCSC2)cc1	4.7	4.4	15.8	23.9	7.3

Screening data deposited in PubChem BioAssay by several laboratories.
